PubChem BioAssay (EPA / NIEHS)
Records with an inconclusive call do not appear. The source made the active and inactive calls. The calls were made as follows, unless noted: active = hit-call score of the fitted dose curve at least 0.9, where 1 is the maximum; inactive = score below 0.9.

How the values were obtained:
[1] = ATG_TAL_CIS: Attagene CIS-FACTORIAL HepG2 Assay for human TAL Basal Promoter (AID 2282966); settings: HepG2 Attagene cis-factorial TAL promoter reporter; actives raise or lower the signal;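 also: background control endpoint measuring basal TAL promoter reporter mRNA not a specific factor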
In short: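 Readout: reporter mRNA, fluorescence by CE. System: HepG2, transient multi-reporter transfection, endogenous TF activity. Exposure: 24 h. Analysis: bidirectional, DMSO-normalized; background control.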

[2] = ATG_TGFb_CIS: Attagene CIS-FACTORIAL HepG2 Assay for human Transforming Growth Factor (TGF) (AID 2282967); settings: HepG2 Attagene CIS TGFb reporter, mRNA transcription; actives raise or lower the signal
In short: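 Readout: fluorescently labeled reporter cDNA fragments resolved by capillary electrophoresis after RT-PCR. Transfected HepG2 cells dosed for 24 h; endogenous TF activity at TGFB1-linked cis element; gain or loss fitted relative to DMSO.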

[3] = ATG_VDRE_CIS: Attagene CIS-FACTORIAL HepG2 Assay for human Vitamin D Receptor Element (VDRE) (AID 2282968); settings: HepG2 VDRE cis-reporter transcription, actives raise or lower the signal
In short: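 Transiently transfected HepG2 cells carrying cis-regulated reporter transcription units were exposed for 24 h. Reporter mRNA was measured by RT-PCR with fluorescent labelling and capillary electrophoresis, and fitted in both directions against DMSO.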

[4] = target: Estrogen receptor (Homo sapiens) (UniProt P03372); experiment: ATG_ERa_TRANS: Attagene TRANS-FACTORIAL HepG2 Assay for human Estrogen Receptor alpha (ERa) (AID 2282970; active = hit-call score of the fitted dose curve at least 0.9, where 1 is the maximum); settings: HepG2 Attagene TRANS ERa GAL4 reporter, mRNA
In short: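 Transactivation via ERa-Gal4 chimera in HepG2; 24 hour incubation; reporter mRNA detected by fluorescence RT-PCR and capillary electrophoresis.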

[5] = target: Steroid hormone receptor ERR1 (Homo sapiens) (UniProt P11474); experiment: ATG_ERRa_TRANS: Attagene TRANS-FACTORIAL HepG2 Assay for human Estrogen-Related Receptor alpha (ERRa) (AID 2282971; active = hit-call score of the fitted dose curve at least 0.9, where 1 is the maximum); settings: HepG2 Attagene TRANS reporter, ERRa transactivation
In short: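 HepG2 cells were transiently transfected with multiple GAL4-UAS reporter units, then dosed with compound for 24 h. Total RNA was reverse-transcribed, reporter cDNA PCR-amplified and fluorescently labelled, and fragments resolved by capillary electrophoresis; induction was compared with DMSO.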

[6] = target: X-box-binding protein 1 (Homo sapiens) (UniProt P17861); experiment: ATG_Xbp1_CIS: Attagene CIS-FACTORIAL HepG2 Assay for human X-box Binding Protein 1 (XBP1) (AID 2282972); settings: HepG2 XBP1 cis-element reporter, Attagene multiplex; actives raise or lower the signal
In short: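 HepG2, transient MRTU transfection (cis-promoter driven), 24 h compound exposure. Total RNA → oligo(dT) RT → PCR → 6-FAM labeling → HpaI cut → CE. Bidirectional fit vs DMSO.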

[7] = ATG_M_19_TRANS: Attagene TRANS-FACTORIAL HepG2 Assay for M19 Transcription Factor (Internal Marker) (AID 2282974; active = hit-call score of the fitted dose curve at least 0.9, where 1 is the maximum); settings: HepG2 Attagene TRANS-FACTORIAL M19 internal marker reporter
In short: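 Fluorescence of 6-FAM-labelled reporter cDNA fragments, separated by capillary electrophoresis, served as the readout. These derived from HepG2 cells carrying transfected GAL4-UAS reporter units after 24 h dosing, with DMSO as negative control.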

[8] = target: Estrogen-related receptor gamma (Homo sapiens) (UniProt P62508); experiment: ATG_ERRg_TRANS: Attagene TRANS-FACTORIAL HepG2 Assay for human Estrogen-Related Receptor gamma (ERRg) (AID 2282977; active = hit-call score of the fitted dose curve at least 0.9, where 1 is the maximum;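 also: hits increase reporter signal over DMSO so potencies reflect activators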); settings: HepG2 Attagene TRANS reporter, ERRg transactivation
In short: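 Transfect HepG2 with multiple GAL4-UAS reporter transcription units; dose chemicals 24 h; isolate RNA, reverse-transcribe with oligo(dT), PCR-amplify, label with 6-FAM, digest with HpaI; size fragments by capillary electrophoresis. DMSO serves as negative control.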

[9] = target: Glucocorticoid receptor (Homo sapiens) (UniProt P04150); experiment: ATG_GR_TRANS: Attagene TRANS-FACTORIAL HepG2 Assay for human Glucocorticoid Receptor (GR) (AID 2282978; active = hit-call score of the fitted dose curve at least 0.9, where 1 is the maximum;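 also: activators score as hits since higher reporter transcript over DMSO is fitted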); settings: HepG2 Attagene TRANS GR reporter, mRNA transcription
In short: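 Fluorescent capillary-electrophoresis quantitation of reporter mRNA is the readout, taken 24 h after dosing human HepG2 cells carrying transiently transfected GAL4-UAS reporter units activated by chimeric NR-GAL4 fusions; activity scored as induction over DMSO.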

[10] = target: Hepatocyte nuclear factor 4-alpha (Homo sapiens) (UniProt P41235); experiment: ATG_HNF4a_TRANS: Attagene TRANS-FACTORIAL HepG2 Assay for human Hepatocyte Nuclear Factor 4 alpha (HNF4a) (AID 2282982; active = hit-call score of the fitted dose curve at least 0.9, where 1 is the maximum); settings: HepG2 HNF4a transactivation reporter, mRNA readout
In short: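 HepG2 cells transiently transfected with HNF4a-Gal4 chimera and GAL4-UAS reporter units, dosed for 24 h. Reporter mRNA measured by RT-PCR, fluorescent primer extension and capillary electrophoresis; gain-of-signal fitted relative to DMSO.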

[11] = ATG_M_32_TRANS: Attagene TRANS-FACTORIAL HepG2 Assay for M32 Transcription Factor (Internal Marker) (AID 2282984; active = hit-call score of the fitted dose curve at least 0.9, where 1 is the maximum); settings: HepG2 Attagene TRANS M32 internal marker reporter
In short: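 HepG2 cells transiently transfected with GAL4-UAS reporter units, dosed for 24 hours. Reporter mRNA quantified by RT-PCR, 6-FAM labelling, HpaI digestion and capillary electrophoresis; internal-marker signal fitted upward relative to DMSO.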

[12] = target: Nuclear receptor subfamily 4 group A member 2 (Homo sapiens) (UniProt P43354); experiment: ATG_NURR1_TRANS: Attagene TRANS-FACTORIAL HepG2 Assay for human Nuclear Receptor Related Protein 1 (NURR1) (AID 2282985; active = hit-call score of the fitted dose curve at least 0.9, where 1 is the maximum); settings: HepG2 Attagene TRANS reporter, mRNA readout
In short: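 HepG2 cells transiently transfected with NURR1-Gal4 chimera and GAL4-UAS reporter units; after 24 hr compound exposure, reporter mRNA quantified by RT-PCR and capillary electrophoresis; gain of signal fitted against DMSO.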

[13] = target: Transcriptional activator Myb (Homo sapiens) (UniProt P10242); experiment: ATG_Myb_CIS: Attagene CIS-FACTORIAL HepG2 Assay for human Myeloblastosis (Myb) Proto-Oncogene Transcription Factor (AID 2282986); settings: HepG2 Attagene CIS-FACTORIAL Myb reporter transcription; actives raise or lower the signal
In short: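 Reporter transcript levels, quantified by fluorescent RT-PCR and capillary electrophoresis, serve as the read-out. Transfected HepG2 cells carrying cis-promoter reporter units are dosed for 24 hours, and curves are fitted bidirectionally against DMSO controls.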

[14] = target: Nuclear respiratory factor 1 (Homo sapiens) (UniProt Q16656); experiment: ATG_NRF1_CIS: Attagene CIS-FACTORIAL HepG2 Assay for human Nuclear Respiratory Factor 1 (NRF1) Orphan Gene (AID 2282987); settings: HepG2 NRF1 cis-element reporter, Attagene multiplex; actives raise or lower the signal
In short: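 Multiplexed cis-reporter assay, HepG2 cells, 24 h treatment. Total RNA → oligo(dT) RT → PCR with reporter-specific primers → 6-FAM primer extension → HpaI cut → CE. Bidirectional fit vs DMSO.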

[15] = ATG_M_06_TRANS: Attagene TRANS-FACTORIAL HepG2 Assay for M06 Transcription Factor (Internal Marker) (AID 2282983; active = hit-call score of the fitted dose curve at least 0.9, where 1 is the maximum); settings: HepG2 Attagene TRANS M06 internal marker reporter
In short: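 Measured by capillary electrophoresis of fluorescently labelled RT-PCR products, this endpoint reflects reporter mRNA in HepG2 cells harbouring exogenous NR-GAL4 reporter constructs after 24 h exposure, with DMSO as baseline.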

[16] = ATG_GAL4_TRANS: Attagene TRANS-FACTORIAL HepG2 Assay for GAL4 (Internal Marker) (AID 2282976; active = hit-call score of the fitted dose curve at least 0.9, where 1 is the maximum); settings: HepG2 Attagene TRANS GAL4 internal marker reporter
In short: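 Fluorescence from capillary electrophoresis of labelled RT-PCR products quantifies reporter mRNA induction after 24 h dosing of HepG2 cells carrying transfected GAL4-UAS reporter transcription units. Vehicle DMSO serves as baseline.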

[17] = target: Oxysterols receptor LXR-alpha (Homo sapiens) (UniProt Q13133); experiment: ATG_LXRa_TRANS: Attagene TRANS-FACTORIAL HepG2 Assay for human Liver X Receptor alpha (LXRa) (AID 2282980; active = hit-call score of the fitted dose curve at least 0.9, where 1 is the maximum); settings: HepG2 Attagene TRANS reporter, LXRa transactivation
In short: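 Transient HepG2 transfectants, 24 h dosing, RT-PCR/CE mRNA reporter quantitation; gain-of-signal vs DMSO.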

[18] = target: Androgen receptor (Homo sapiens) (UniProt P10275); experiment: ATG_AR_TRANS: Attagene TRANS-FACTORIAL HepG2 Assay for human Androgen Receptor (AR) (AID 2282973; active = hit-call score of the fitted dose curve at least 0.9, where 1 is the maximum); settings: HepG2 Attagene TRANS-FACTORIAL AR reporter transcription
In short: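 Transfected HepG2, 24 h treatment, chimeric NR-Gal4 driving GAL4-UAS reporters. mRNA induction by RT-PCR/capillary electrophoresis fluorescence; DMSO as negative control and baseline.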

[19] = target: Bile acid receptor (Homo sapiens) (UniProt Q96RI1); experiment: ATG_FXR_TRANS: Attagene TRANS-FACTORIAL HepG2 Assay for Farnesoid X Receptor (FXR) (AID 2282979; active = hit-call score of the fitted dose curve at least 0.9, where 1 is the maximum;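 also: hits raise reporter mRNA above DMSO so AC50 marks FXR activation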); settings: HepG2 Attagene TRANS FXR-GAL4 reporter transcription
In short: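 Chimeric FXR-GAL4 activity in transiently transfected human HepG2 liver cells is scored as induction of reporter mRNA after 24 h of dosing. Detection uses RT-PCR with fluorescent labelling and capillary electrophoresis, with DMSO serving as baseline.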

[20] = target: Nuclear receptor subfamily 1 group I member 3 (Homo sapiens) (UniProt Q14994); experiment: ATG_CAR_TRANS: Attagene TRANS-FACTORIAL HepG2 Assay for human Constitutive Androstane Receptor (CAR) (AID 2282969; active = hit-call score of the fitted dose curve at least 0.9, where 1 is the maximum;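 also: activators raise reporter mRNA above DMSO so AC50 marks induction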); settings: HepG2 Attagene TRANS-FACTORIAL CAR reporter
In short: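 HepG2 cells transiently transfected with GAL4-UAS reporter units; TRANS format reads activity of exogenous chimeric NR-Gal4 protein. After 24 h dosing, reporter mRNA quantified by RT-PCR, 6-FAM labelling and capillary electrophoresis; gain of signal fitted against DMSO.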

Measured: AC50

Sequence of Glucocorticoid receptor (Homo sapiens) (P04150 whole entry, looked up, the tested form may be a part): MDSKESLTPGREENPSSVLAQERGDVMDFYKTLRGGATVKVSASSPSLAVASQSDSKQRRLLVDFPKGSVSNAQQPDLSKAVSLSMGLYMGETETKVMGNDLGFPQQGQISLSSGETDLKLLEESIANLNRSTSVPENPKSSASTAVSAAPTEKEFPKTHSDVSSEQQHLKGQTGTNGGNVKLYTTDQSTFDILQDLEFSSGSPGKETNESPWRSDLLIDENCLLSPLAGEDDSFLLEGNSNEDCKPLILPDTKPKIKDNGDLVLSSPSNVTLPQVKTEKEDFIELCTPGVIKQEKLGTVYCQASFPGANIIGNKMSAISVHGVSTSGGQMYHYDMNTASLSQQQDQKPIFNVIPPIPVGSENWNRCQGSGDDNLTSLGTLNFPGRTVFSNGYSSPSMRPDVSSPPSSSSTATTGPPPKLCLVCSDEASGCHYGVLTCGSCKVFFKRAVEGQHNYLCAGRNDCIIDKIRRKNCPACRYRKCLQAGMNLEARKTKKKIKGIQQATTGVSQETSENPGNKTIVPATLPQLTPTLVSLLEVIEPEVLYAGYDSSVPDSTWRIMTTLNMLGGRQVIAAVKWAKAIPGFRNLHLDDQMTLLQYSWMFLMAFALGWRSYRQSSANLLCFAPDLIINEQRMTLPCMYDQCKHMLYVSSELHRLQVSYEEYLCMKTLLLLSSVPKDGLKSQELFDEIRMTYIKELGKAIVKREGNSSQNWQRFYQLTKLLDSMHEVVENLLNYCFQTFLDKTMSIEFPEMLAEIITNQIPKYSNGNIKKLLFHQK
Sequence of Nuclear respiratory factor 1 (Homo sapiens) (Q16656 whole entry, looked up): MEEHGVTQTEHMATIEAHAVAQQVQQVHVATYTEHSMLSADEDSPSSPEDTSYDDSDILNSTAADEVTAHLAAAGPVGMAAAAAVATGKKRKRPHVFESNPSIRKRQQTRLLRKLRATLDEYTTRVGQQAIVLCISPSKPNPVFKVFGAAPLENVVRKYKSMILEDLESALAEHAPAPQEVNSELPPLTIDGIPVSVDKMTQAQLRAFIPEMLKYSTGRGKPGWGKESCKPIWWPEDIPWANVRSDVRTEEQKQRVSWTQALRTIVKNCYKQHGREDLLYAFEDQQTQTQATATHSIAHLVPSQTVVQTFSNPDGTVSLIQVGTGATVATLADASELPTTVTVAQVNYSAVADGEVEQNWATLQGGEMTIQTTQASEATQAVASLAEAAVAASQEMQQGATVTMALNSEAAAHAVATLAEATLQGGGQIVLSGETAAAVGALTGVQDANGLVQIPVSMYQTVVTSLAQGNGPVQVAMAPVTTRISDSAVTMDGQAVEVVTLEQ
Sequence of Nuclear receptor subfamily 4 group A member 2 (Homo sapiens) (P43354 whole entry, looked up, the tested form may be a part): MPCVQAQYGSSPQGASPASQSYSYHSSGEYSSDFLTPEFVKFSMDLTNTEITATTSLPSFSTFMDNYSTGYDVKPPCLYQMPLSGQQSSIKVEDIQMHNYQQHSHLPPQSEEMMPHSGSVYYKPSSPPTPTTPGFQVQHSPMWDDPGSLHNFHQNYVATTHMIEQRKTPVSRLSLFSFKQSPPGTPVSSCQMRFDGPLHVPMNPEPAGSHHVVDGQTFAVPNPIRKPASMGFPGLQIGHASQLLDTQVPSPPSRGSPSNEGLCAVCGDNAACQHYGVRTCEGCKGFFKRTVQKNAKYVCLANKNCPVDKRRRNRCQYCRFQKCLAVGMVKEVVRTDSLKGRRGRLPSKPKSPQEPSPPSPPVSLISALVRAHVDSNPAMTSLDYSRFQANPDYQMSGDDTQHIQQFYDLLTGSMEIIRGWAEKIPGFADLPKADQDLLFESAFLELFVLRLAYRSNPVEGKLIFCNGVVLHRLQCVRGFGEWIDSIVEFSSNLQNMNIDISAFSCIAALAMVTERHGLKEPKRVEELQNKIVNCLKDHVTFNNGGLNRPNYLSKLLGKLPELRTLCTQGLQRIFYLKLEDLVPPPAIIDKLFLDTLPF
Sequence of Hepatocyte nuclear factor 4-alpha (Homo sapiens) (P41235 whole entry, looked up, the tested form may be a part): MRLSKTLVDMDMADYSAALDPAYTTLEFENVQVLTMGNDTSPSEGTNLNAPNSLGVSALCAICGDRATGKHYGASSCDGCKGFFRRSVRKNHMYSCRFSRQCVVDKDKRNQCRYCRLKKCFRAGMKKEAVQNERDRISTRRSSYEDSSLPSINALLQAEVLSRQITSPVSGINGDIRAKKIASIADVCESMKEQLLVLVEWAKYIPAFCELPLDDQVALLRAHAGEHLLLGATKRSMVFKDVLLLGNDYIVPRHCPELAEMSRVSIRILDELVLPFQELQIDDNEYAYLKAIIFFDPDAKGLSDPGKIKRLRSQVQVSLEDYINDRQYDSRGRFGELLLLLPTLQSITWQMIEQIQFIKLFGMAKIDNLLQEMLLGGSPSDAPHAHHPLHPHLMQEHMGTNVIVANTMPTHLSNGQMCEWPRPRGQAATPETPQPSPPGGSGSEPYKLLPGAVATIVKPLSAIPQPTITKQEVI
Sequence of Estrogen-related receptor gamma (Homo sapiens) (P62508 whole entry, looked up, the tested form may be a part): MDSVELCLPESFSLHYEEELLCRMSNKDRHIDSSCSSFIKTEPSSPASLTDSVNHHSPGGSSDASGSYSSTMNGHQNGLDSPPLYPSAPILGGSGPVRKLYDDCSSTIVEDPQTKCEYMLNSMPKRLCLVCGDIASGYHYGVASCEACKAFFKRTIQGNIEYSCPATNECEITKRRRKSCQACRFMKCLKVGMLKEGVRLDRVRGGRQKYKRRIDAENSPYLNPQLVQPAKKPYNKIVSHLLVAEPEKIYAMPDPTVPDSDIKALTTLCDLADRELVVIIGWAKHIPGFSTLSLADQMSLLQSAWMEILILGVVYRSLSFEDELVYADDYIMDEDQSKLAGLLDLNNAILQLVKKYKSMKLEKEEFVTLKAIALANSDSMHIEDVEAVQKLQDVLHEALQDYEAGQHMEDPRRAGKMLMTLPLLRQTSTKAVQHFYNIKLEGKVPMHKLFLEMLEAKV
Sequence of Steroid hormone receptor ERR1 (Homo sapiens) (P11474 whole entry, looked up, the tested form may be a part): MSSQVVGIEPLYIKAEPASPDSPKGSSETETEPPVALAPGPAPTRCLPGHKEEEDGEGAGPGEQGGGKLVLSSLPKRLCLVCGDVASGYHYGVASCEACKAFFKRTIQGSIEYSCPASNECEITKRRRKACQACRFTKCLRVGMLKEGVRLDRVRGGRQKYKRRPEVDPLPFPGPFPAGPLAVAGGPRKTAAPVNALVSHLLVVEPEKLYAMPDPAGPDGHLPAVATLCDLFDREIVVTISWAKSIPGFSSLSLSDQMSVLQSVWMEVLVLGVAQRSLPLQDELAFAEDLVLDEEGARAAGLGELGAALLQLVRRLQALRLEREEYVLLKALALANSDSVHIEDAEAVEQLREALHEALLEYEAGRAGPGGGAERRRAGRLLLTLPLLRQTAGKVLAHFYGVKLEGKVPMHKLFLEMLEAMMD
Sequence of Oxysterols receptor LXR-alpha (Homo sapiens) (Q13133 whole entry, looked up): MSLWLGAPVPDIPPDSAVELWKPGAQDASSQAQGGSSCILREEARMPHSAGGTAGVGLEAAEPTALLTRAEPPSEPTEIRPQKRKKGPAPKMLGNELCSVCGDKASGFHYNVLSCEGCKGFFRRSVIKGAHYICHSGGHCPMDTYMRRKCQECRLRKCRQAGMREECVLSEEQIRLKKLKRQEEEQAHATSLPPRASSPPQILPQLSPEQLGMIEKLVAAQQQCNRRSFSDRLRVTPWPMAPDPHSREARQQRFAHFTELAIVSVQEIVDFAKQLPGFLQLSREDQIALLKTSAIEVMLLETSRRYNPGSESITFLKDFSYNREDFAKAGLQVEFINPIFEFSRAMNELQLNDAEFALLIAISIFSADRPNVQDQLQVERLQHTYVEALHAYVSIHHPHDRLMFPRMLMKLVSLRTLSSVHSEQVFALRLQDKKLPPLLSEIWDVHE
Sequence of Transcriptional activator Myb (Homo sapiens) (P10242 whole entry, looked up): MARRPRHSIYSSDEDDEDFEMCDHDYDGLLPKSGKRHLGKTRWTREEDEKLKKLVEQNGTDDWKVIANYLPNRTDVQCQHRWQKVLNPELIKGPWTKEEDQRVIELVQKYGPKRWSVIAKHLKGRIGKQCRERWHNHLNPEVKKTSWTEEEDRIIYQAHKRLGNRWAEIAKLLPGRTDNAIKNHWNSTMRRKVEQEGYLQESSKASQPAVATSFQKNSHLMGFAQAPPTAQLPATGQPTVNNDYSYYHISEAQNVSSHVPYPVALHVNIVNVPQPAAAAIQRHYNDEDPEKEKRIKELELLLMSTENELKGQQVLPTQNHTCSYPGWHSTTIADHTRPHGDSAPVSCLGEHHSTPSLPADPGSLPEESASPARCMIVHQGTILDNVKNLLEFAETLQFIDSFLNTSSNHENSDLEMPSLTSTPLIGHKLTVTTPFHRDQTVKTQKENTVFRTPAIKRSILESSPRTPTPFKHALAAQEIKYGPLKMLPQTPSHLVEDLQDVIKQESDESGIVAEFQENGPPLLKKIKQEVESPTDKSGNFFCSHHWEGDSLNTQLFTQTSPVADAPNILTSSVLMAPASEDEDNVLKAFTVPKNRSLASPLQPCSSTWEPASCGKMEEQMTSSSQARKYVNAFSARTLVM
Sequence of X-box-binding protein 1 (Homo sapiens) (P17861 whole entry, looked up): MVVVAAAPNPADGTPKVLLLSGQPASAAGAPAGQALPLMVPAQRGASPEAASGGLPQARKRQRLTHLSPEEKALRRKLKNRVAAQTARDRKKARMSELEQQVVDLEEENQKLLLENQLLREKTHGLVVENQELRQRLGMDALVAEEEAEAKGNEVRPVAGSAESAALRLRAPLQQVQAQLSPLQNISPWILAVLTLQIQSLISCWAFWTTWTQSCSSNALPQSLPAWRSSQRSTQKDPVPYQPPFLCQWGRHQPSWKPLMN
Sequence of Nuclear receptor subfamily 1 group I member 3 (Homo sapiens) (Q14994 whole entry, looked up, the tested form may be a part): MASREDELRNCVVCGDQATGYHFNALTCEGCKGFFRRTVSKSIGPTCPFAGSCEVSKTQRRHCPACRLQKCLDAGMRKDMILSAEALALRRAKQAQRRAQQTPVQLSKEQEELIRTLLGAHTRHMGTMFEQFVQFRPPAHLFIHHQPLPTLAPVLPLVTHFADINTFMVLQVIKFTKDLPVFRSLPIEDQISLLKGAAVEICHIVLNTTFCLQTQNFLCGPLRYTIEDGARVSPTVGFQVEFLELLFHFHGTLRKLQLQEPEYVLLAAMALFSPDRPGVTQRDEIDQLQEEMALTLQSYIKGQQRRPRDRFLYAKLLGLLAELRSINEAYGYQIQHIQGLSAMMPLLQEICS

Nc1ccc(N=Nc2ccccc2)cc1
active: [1] 100 µM | [3] 54 µM | [4] 33 µM | [6] 73.9 µM
inactive: [2] | [5] | [7] | [8] | [9] | [10] | [11] | [12] | [13] | [14]

Nc1cc(Cl)cc(C(=O)O)c1Cl
inactive: [1] | [2] | [3] | [5] | [6] | [8] | [10] | [15] | [13] | [14]

CS(=O)(=O)NC(=O)c1cc(Oc2ccc(C(F)(F)F)cc2Cl)ccc1[N+](=O)[O-]
inactive: [1] | [2] | [3] | [6] | [7] | [16] | [11] | [13] | [14]

COC(=O)c1ccccc1N
inactive: [1] | [2] | [3] | [5] | [6] | [7] | [17] | [13] | [14]

CO[C@@H]1[C@H](OC(=O)NC(=O)CCl)CC[C@]2(CO2)[C@H]1[C@@]1(C)O[C@@H]1CC=C(C)C
inactive: [1] | [2] | [3] | [18] | [8] | [9] | [17] | [10] | [15] | [11] | [13] | [14]
active: [6] 30.9 µM

[Cl-].[Cl-].[Hg+2]
inactive: [1] | [2] | [3] | [6] | [7] | [17] | [10] | [11] | [12] | [13] | [14]

O=C(N[C@H](c1ccccc1)[C@@H]1CN2CCC1CC2)c1c(Cl)ccc(C(F)(F)F)c1Cl
inactive: [1] | [2] | [3] | [5] | [6] | [8] | [19] | [15] | [13] | [14]

c1ccc(C2CO2)cc1 (stereo unspecified)
inactive: [1] | [2] | [3] | [6] | [7] | [9] | [11] | [12] | [13] | [14]

C=CCc1ccc2c(c1)OCO2
inactive: [1] | [2] | [3] | [6] | [9] | [17] | [10] | [15] | [11] | [12] | [13] | [14]

CCCCCCCCOC(=O)c1ccc(C(=O)OCCCCCCCC)c(C(=O)OCCCCCCCC)c1
inactive: [1] | [2] | [6] | [7] | [9] | [17] | [10] | [12] | [13] | [14]

N#CC(Br)Br
inactive: [1] | [2] | [20] | [4] | [6] | [16] | [9] | [19] | [17] | [15] | [11] | [13] | [14]
